# Assay results: the supplement of paper PMC10849652
# The full data set covers some 8,800 targets. This sample favours those with a hit. About 0.5% of all pairs of compound and target were hits. Unmarked numbers belong to inactive results.
# Key:
# Test in all cases: log2 fold change, soluble protein after heating vs DMSO (PISA); higher = thermal stabilisation; K562 lysate, 10 uM; active = over 0.2 and 3.5 SD of the protein, either way, in both replicates (recomputed)
# nilotinib = compound: Cc1cn(-c2cc(NC(=O)c3ccc(C)c(Nc4nccc(-c5cccnc5)n4)c3)cc(C(F)(F)F)c2)cn1 [nilotinib]
# In short: (§1)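 K562 pellets were dounce-homogenised in PBS pH 7.4 containing 1 mM MgCl2, and the crude extract, at 1 mg/mL protein, was exposed to 10 μM compound for 30 min. Aliquots were heated for 3 min across 48°C-58°C, pooled, brought to 0.5% NP-40 at 4°C and spun at 21,000xg for 90 min, with the supernatant taken as soluble protein. TMTpro 16plex LC-MS/MS with equalised channel sums quantified that protein. Values are log-two fold changes in thermal stability relative to solvent controls, taken from duplicates.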
# [1] = compound: Cc1nc(Nc2n[nH]c3c2CN(C(=O)N[C@H](CN(C)C)c2ccccc2)C3(C)C)c2sccc2n1
# In short: as §1
# dasatinib = compound: Cc1nc(Nc2ncc(C(=O)Nc3c(C)cccc3Cl)s2)cc(N2CCN(CCO)CC2)n1 [dasatinib]
# In short: as §1
# [2] = compound: Cc1ncc(-c2ccnc(Nc3ccc(S(C)(=O)=O)cc3)n2)n1C(C)C
# In short: as §1
# [3] = compound: Cn1cc(-c2ccc3c(c2)CCN3C(=O)Cc2cccc(C(F)(F)F)c2)c2c(N)ncnc21
# In short: as §1
# quisinostat = compound: Cn1cc(CNCC2CCN(c3ncc(C(=O)NO)cn3)CC2)c2ccccc21 [quisinostat]
# In short: as §1
# tipifarnib = compound: Cn1cncc1[C@@](N)(c1ccc(Cl)cc1)c1ccc2c(c1)c(-c1cccc(Cl)c1)cc(=O)n2C [tipifarnib]
# In short: as §1
# [4] = compound: NC(=O)Nc1cc(-c2cccc(F)c2)sc1C(=O)N[C@H]1CCCNC1
# In short: as §1
# [5] = compound: NC(=O)c1cnc(N[C@@H]2CCCC[C@@H]2N)nc1Nc1cccc(-n2nccn2)c1
# In short: as §1
# [6] = compound: NC1(c2ccc(-c3nc4ccn5c(=O)[nH]nc5c4cc3-c3ccccc3)cc2)CCC1
# In short: as §1
# [7] = compound: NCC(=O)Nc1ccc(-n2nc(C(F)(F)F)cc2-c2ccc3c(ccc4ccccc43)c2)cc1
# In short: as §1
# vorinostat = compound: O=C(CCCCCCC(=O)Nc1ccccc1)NO [vorinostat]
# In short: as §1
# silmitasertib = compound: O=C(O)c1ccc2c(c1)nc(Nc1cccc(Cl)c1)c1ccncc12 [silmitasertib]
# In short: as §1
# [8] = compound: O=C1NC(=O)C(c2cnc3ccccn23)=C1c1cn2c3c(cc(F)cc13)CN(C(=O)N1CCCCC1)CC2
# In short: as §1
# entospletinib = compound: c1cn2cc(-c3ccc4cn[nH]c4c3)nc(Nc3ccc(N4CCOCC4)cc3)c2n1 [entospletinib]
# In short: as §1
# Chain of UniProt Q13492 (Q13492 whole entry, looked up): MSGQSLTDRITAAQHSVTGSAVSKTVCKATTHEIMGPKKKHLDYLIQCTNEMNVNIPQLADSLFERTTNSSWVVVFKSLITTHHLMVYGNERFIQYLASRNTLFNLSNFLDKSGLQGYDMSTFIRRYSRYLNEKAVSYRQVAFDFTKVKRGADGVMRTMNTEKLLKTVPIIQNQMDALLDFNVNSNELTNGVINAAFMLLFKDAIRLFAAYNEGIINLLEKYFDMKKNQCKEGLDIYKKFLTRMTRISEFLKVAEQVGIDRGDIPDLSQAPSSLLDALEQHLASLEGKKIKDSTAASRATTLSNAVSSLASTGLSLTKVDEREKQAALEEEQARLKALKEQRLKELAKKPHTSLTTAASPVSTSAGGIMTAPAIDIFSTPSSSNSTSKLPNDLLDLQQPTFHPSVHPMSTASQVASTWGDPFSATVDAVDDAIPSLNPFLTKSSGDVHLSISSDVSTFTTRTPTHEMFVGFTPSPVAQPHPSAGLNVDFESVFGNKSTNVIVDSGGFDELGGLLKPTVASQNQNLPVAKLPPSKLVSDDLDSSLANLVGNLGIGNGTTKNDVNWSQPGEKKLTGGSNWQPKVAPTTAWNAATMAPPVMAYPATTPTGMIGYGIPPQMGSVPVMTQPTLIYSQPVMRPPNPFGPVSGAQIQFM
# Chain of UniProt P28065 (P28065 whole entry, looked up): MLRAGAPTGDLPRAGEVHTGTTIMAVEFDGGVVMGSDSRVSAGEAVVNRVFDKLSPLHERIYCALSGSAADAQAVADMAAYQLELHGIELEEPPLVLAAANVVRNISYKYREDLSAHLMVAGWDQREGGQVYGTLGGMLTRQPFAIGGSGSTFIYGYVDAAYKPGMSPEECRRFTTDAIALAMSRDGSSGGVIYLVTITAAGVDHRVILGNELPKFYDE
# Chain of UniProt O00541 (O00541 whole entry, looked up): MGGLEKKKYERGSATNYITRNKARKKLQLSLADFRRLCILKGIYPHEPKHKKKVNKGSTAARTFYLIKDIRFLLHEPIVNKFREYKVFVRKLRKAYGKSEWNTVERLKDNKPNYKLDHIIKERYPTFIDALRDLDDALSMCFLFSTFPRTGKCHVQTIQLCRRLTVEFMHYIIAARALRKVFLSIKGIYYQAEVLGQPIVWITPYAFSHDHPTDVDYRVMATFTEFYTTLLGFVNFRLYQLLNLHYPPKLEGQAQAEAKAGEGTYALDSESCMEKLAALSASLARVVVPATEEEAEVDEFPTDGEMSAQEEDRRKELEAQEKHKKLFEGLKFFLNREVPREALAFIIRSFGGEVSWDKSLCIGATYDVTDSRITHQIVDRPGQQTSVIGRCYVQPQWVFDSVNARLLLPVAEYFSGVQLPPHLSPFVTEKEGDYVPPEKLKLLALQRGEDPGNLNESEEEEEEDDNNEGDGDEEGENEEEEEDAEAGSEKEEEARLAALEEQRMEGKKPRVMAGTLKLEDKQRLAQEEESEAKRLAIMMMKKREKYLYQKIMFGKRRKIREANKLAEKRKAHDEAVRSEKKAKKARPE
# Chain of UniProt Q8TD55 (Q8TD55 whole entry, looked up): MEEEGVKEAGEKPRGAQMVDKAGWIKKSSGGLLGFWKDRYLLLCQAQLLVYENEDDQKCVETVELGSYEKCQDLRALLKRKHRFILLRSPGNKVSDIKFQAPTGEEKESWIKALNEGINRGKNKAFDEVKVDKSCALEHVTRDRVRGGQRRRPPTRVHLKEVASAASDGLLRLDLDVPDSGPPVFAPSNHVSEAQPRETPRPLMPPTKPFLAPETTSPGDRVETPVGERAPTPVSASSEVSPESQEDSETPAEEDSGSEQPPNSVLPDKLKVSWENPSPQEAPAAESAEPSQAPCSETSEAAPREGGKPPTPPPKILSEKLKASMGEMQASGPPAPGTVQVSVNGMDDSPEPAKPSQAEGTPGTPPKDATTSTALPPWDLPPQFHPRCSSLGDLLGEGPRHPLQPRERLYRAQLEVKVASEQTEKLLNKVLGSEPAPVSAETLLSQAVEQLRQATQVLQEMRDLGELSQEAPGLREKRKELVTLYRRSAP
# Chain of UniProt Q8TEQ8 (Q8TEQ8 whole entry, looked up): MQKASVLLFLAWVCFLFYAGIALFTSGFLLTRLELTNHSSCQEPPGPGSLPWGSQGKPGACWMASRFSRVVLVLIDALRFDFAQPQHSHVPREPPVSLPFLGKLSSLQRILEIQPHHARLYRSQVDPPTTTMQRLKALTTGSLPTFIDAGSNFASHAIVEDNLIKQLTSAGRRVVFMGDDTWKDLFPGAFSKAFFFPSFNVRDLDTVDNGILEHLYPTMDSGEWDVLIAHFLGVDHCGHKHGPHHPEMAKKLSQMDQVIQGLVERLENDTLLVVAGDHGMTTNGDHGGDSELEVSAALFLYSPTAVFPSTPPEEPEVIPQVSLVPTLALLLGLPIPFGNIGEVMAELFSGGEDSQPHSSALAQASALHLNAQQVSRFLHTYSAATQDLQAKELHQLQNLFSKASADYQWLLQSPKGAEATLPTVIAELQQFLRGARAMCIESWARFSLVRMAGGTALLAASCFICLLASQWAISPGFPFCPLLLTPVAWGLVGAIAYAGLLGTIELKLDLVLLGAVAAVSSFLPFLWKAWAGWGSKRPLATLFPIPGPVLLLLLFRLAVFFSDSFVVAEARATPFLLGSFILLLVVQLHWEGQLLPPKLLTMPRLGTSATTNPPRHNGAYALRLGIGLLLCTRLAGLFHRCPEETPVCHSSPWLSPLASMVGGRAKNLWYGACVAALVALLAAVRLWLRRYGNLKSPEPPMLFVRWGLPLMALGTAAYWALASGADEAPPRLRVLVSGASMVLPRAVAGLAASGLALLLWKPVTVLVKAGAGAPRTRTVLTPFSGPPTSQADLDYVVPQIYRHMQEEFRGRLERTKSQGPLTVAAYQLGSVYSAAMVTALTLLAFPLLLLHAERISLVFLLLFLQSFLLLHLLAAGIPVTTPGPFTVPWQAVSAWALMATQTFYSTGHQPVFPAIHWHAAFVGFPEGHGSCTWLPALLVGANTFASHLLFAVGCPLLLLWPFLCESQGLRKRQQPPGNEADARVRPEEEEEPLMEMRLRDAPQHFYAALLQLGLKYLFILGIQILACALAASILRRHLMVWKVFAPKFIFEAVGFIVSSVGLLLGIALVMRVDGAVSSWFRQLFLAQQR
# Chain of UniProt O00408 (O00408 whole entry, looked up): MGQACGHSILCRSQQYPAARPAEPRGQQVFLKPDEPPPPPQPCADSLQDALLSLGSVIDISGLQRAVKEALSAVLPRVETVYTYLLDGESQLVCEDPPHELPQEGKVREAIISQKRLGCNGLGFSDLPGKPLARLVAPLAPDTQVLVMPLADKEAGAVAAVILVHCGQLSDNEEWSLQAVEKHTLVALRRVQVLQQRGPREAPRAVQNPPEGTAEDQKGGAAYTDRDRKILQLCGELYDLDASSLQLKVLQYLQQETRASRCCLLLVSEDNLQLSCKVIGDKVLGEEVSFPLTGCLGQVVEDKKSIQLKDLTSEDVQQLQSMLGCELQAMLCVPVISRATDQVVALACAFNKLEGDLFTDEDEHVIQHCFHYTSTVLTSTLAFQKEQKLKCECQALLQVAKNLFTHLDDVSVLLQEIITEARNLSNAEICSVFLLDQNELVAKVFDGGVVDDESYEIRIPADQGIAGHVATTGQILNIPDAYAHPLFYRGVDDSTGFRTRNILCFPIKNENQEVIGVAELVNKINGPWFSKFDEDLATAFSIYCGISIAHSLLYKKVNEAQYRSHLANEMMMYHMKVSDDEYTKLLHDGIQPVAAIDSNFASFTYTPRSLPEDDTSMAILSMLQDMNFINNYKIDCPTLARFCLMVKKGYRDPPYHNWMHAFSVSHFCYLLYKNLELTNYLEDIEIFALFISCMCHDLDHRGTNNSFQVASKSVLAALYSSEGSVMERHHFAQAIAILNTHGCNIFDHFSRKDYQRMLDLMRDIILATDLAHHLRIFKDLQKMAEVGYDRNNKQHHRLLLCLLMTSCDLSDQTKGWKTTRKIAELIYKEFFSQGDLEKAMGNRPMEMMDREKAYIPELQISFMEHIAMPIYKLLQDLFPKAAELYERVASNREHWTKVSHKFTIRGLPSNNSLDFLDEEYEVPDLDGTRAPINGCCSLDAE
# Chain of UniProt P57721 (P57721 whole entry, looked up): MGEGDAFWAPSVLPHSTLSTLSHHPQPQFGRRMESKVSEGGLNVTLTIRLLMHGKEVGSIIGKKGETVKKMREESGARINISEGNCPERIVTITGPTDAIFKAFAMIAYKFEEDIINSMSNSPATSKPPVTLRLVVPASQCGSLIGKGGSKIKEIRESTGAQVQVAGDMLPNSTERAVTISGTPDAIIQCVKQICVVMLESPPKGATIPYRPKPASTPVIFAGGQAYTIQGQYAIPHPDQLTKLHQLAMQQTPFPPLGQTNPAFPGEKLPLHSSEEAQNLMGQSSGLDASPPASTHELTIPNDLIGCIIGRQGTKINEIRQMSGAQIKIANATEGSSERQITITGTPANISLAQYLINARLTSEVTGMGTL
# Chain of UniProt Q9Y244 (Q9Y244 whole entry, looked up): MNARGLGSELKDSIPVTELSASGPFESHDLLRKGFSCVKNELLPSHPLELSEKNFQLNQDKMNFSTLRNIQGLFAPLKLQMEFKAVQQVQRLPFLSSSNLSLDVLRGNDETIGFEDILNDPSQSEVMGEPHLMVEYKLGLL
# Chain of UniProt Q16816 (Q16816 whole entry, looked up): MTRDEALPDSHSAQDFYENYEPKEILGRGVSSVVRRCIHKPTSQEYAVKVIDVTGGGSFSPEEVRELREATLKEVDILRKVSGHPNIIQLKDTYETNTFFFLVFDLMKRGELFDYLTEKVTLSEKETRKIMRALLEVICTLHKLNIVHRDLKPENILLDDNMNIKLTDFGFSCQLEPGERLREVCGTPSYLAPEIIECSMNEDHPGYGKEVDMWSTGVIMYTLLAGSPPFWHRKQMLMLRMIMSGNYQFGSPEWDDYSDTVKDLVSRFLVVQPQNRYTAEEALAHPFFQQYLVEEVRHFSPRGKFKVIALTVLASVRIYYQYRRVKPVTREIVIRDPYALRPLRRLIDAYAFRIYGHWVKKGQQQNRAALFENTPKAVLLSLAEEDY
Target,log2 fold change (nilotinib),log2 fold change [1],log2 fold change (dasatinib),log2 fold change [2],log2 fold change [3],log2 fold change (quisinostat),log2 fold change (tipifarnib),log2 fold change [4],log2 fold change [5],log2 fold change [6],log2 fold change [7],log2 fold change (vorinostat),log2 fold change (silmitasertib),log2 fold change [8],log2 fold change (entospletinib)
PRAME (UniProt P78395),0.028,0.005,-0.004,0.001,-0.017,-0.081,-0.007,0.053,-0.01,-0.006,0.025,-0.283 (active),0.043,0.004,0.048
PDPK1 (UniProt O15530),-0.093,0.314,-0.014,-0.093,0,-0.094,-0.011,0.619 (active),0.019,-0.059,-0.056,-0.246,0.09,0.004,-0.007
PDE2A (UniProt O00408),0.021,-0.033,0.042,-0.008,0.035,0.026,0.042,0.006,0.08,-0.184,0.195,0.117,0.022,0.071,0.01
PLEKHO2 (UniProt Q8TD55),0.207,-0.237,-0.096,0.118,-0.039,0.062,-0.192,0.068,-0.071,0.873 (active),0.045,-0.103,0.347,-0.018,0.082
PTPN2 (UniProt P17706),0,0.026,-0.026,-0.041,0.014,-0.067,-0.001,0.025,0.006,-0.005,-0.005,-0.298 (active),0.024,-0.002,0.07
PPP2R5C isoform 4 (UniProt Q13362),-0.012,-0.005,0.031,-0.002,0.017,-0.126,0.021,0.079,-0.013,-0.04,0.075,0.082,-0.067,0.074,-0.012
PICALM (UniProt Q13492),-0.012,-0.01,-0.036,-0.009,0.001,-0.003,-0.042,-0.018,0.012,0.007,0.02,0.048,0.003,-0.019,-0.005
PHKA2 (UniProt P46019),0.005,0.163,-0.05,0.019,-0.028,-0.148,0.015,0.302 (active),0.001,-0.037,0.017,-0.29 (active),0.105,-0.048,-0.012
PUF60 (UniProt Q9UHX1),-0.006,-0.002,-0.025,0.011,-0.017,0.073,0.016,-0.017,-0.001,0.021,-0.007,0.15,-0.029,0.002,0.002
PRKCD (UniProt Q05655),0.002,0.193,-0.053,0.056,0,0.002,-0.013,-0.013,0.218,0.021,0.008,-0.075,-0.006,-0.005,0.019
POMP (UniProt Q9Y244),0.021,0.057,0.048,0.301 (active),0,-0.054,-0.046,-0.007,0.039,-0.002,-0.016,-0.028,0.05,0.014,-0.12
PYCR2 (UniProt Q96C36),0.03,-0.027,0.011,-0.007,-0.005,0.073,-0.015,-0.021,0.007,0.018,0.002,0.1,-0.008,0.015,0
PCBP3 (UniProt P57721),0.015,-0.022,-0.005,0.018,-0.025,-0.004,0,-0.023,-0.014,0.012,0.016,-0.371 (active),0.001,-0.001,0.016
PPP4R2 (UniProt Q9NY27),0.012,0.018,0.029,0.005,-0.028,-0.009,-0.042,-0.011,0.009,-0.01,-0.007,-0.053,-0.016,0.023,-0.001
PHGDH (UniProt O43175),0.013,-0.025,-0.077,0.005,0.021,-0.032,0.018,-0.032,0.006,0.054,0.023,-0.939 (active),0.031,0.028,0.016
PTGR2 (UniProt Q8N8N7),0.024,-0.044,0.012,0.025,0.024,-0.008,0.034,-0.011,-0.002,0.011,-0.083,0.656 (active),-0.002,0.11,-0.005
PHKG1 isoform 2 (UniProt Q16816),-0.049,1.01 (active),-0.124,-0.204,-0.021,-0.151,-0.007,1.31 (active),0.043,-0.181,0.053,-0.342,0.259,-0.123,-0.002
PRMT7 (UniProt Q9NVM4),0.039,-0.01,0.032,-0.029,-0.032,-0.041,-0.011,0.023,0.028,0.025,-0.017,-0.174,-0.011,0.04,-0.018
PIGO (UniProt Q8TEQ8),-0.019,0.055,-0.032,-0.19,0.079,-0.119,0.013,0.301,0.059,0.041,-0.156,0.15,0.18,0.121,-0.015
PES1 (UniProt O00541),-0.004,0.006,0.016,-0.034,0.001,-0.067,0.001,0.026,0.015,-0.047,0.03,-0.193,0.037,0.014,-0.015
PSMB9 (UniProt P28065),0.019,0.092,-0.031,-0.098,-0.033,-0.213,0.024,0.027,0.034,-0.076,0.07,0.057,0.008,0.081,0
